Laboratory results as given in PubChem BioAssay (NCATS).
Results filed as inconclusive are left out. Calls of active or inactive are those of the source. The call rests on the fitted dose curve; in most records, active means well fitted cell-killing curve with a large enough effect; inconclusive means small, poorly fitted or top-dose-only effect, or effect the other way; inactive means no such curve, though single readings can be large or run the other way.

Assay: qHTS of pediatric cancer cell lines to identify multiple opportunities for drug repurposing: Confirmatory screen for OHS-50 cells (AID 1347128);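 further: compound exposure lasted 48 h at 37 degrees C; nearly all actives have a fitted effect of over 55% in size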
Conditions: OHS-50 osteosarcoma cells viability; series mostly up to 45.9 µM
How it was run: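 Cells (500-1,000/well) rested 5 h, then received compounds for 48 h; metabolically active cells were measured by CellTiter-Glo luminescence. Final concentrations spanned up to 46 µM (MIPE, 11-point) or 0.59 nM-46 µM (NPC, 8-point) in primary screens, 11-point in follow-ups.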
Potency means the concentration at half of the fitted maximal effect.

Row | Structure (SMILES) | Potency
1 | N[C@@H](Cc1ccc(N(CCCl)CCCl)cc1)C(=O)O | 26.1 µM (active)
2 | COC[C@@H](NC(C)=O)C(=O)NCc1ccccc1 | inactive
3 | C=C(C)[C@H]1Cc2c(ccc3c2O[C@@H]2COc4cc(OC)c(OC)cc4[C@@H]2C3=O)O1 | 1.47 µM (active)
4 | O=P1(NCCCl)OCCCN1CCCl (centres undefined) | inactive
5 | C[C@@H]1O[C@@H](O[C@H]2C[C@@H](O)[C@]3(CO)[C@H]4[C@H](O)C[C@]5(C)[C@@H](C6=CC(=O)OC6)CC[C@]5(O)[C@@H]4CC[C@]3(O)C2)[C@H](O)[C@H](O)[C@H]1O | 0.0928 µM (active)
6 | Cn1cc(C2=C(c3cn(C4CCN(Cc5ccccn5)CC4)c4ccccc34)C(=O)NC2=O)c2ccccc21 | inactive
7 | Cn1c(CCCC(=O)O)nc2cc(N(CCCl)CCCl)ccc21 | inactive
8 | O=c1[nH]c2ccccc2n1CCCN1CCC(n2c(=O)[nH]c3cc(Cl)ccc32)CC1 | 13.1 µM (active)
9 | C[C@@H]1[C@@H](CC(C[C@H]2O[C@@H]3O[C@]4(C)CC[C@@H]5[C@H](C)CC[C@@H]([C@H]2C)[C@@]35OO4)C[S+](=O)([O-])c2ccc(COC(=O)N(C)C)cc2)O[C@@H]2O[C@]3(C)CC[C@H]4[C@H](C)CC[C@@H]1[C@@]24OO3 (some centres undefined) | 0.233 µM (active)
